A selection: hits, their analogues and other compounds. The true share with any hit is near 9.7%.
WNV NS2B-NS3 inh = WNV NS2B-NS3 proteinase inhibition; z-score (no concentration beside the values); WNV NS2B-NS3 protease, fluorogenic substrate Ex360/Em465; stronger effect = lower value; AID 577; 65,000 tested, 0.18% active; P06935; in the data active = z-score below about -3
A340 absorber = absorbance at 340 nm; compound absorbance at 340 nm, fold over control; fold change at 10 µM; 65,000 tested, under 10 active;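 active = at 10 µM dose, initial 340 nm absorbance at least 2 fold that of control wells; inactive = change under 2 fold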;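 also: initial absorbance extrapolated from kinetic A340 decline of NADH oxidation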
M1 agonist = agonists of M1 muscarinic receptor | 64,000 tested, 3% active | CHO-M1 cells, Fluo-4 calcium fluorescence, agonist mode; stronger effect = higher value | B-score at 10 µM | AID 626;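 active = fluorescence rise, raw or as B-score row- and column-corrected plate score, outside the 99.7% band of its plate's samples, either direction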
Autofluor 339 = intrinsic fluorescence of library compounds, ex339/em460 – biochemical, MLSMR library, data from DPM-DC assay, artefact control, profiling panel; compound autofluorescence, ex339/em460 nm, NADH buffer; stronger effect = higher value; 1 = no-compound wells, NADH background; fluorescence fold increase at 10 µM; 65,000 tested, 5.5% active; AID 709;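 active = at 10 µM, mean starting fluorescence two-fold or more over control wells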;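 also: signal is the first read of a kinetic run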
M1 antag = M1 muscarinic receptor (rat) antagonism. 64,000 tested, 3.4% active. CHO-M1 cells, Fluo-4 calcium, ACh EC80 antagonist mode; stronger effect = lower value. AID 628. B-score at 10 µM. P08482;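 active = calcium fluorescence response, raw or row-and-column corrected B-score, differing from the plate sample mean either way at a set confidence level, mostly lower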
BAP1 inh = human BAP1 deubiquitinase inhibition; 72,000 tested, 0.48% active; Q92560; calls only at 20 µM; recombinant BAP1, Ub-AMC hydrolysis fluorescence kinetic; stronger effect = lower value;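 active = activity remaining at or below 50% of control, provided the compound also passes the data quality filters; inactive = the rest, including low values that fail the filters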;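 also: 100% = DMSO wells rate and 0% = substrate alone blank rate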
Target sequence (Q92560 whole entry, looked up): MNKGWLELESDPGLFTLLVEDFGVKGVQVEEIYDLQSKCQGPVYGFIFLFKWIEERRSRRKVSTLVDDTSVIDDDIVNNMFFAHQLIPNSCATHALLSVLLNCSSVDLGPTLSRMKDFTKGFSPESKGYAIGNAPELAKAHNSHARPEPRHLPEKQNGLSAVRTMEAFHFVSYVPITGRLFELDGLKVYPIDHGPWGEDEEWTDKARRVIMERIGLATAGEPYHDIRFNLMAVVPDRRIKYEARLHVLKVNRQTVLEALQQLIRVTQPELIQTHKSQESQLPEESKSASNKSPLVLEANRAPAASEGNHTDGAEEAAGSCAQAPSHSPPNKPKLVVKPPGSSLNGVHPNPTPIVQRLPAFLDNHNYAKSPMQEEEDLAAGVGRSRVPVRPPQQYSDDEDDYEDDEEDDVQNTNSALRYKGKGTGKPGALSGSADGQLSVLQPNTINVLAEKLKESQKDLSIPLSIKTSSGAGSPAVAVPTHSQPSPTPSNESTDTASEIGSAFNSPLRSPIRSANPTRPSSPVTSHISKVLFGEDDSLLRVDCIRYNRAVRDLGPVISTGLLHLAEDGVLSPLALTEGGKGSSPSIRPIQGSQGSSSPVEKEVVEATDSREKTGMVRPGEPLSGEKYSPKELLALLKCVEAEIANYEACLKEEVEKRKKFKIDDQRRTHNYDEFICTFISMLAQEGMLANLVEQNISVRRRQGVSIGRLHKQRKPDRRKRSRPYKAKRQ
BAP1 inh conf = BAP1 (human) enzyme inhibition, confirmed; shares compounds with BAP1 inh; purified BAP1, Ub-ethyl ester hydrolysis, HPLC; stronger effect = lower value; % of control activity, % at 20 µM; 310 tested, 8% active; AID 753;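 active = percent of control activity at or below 60%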
The depositor's hits bear a star; i = inactive; x = no result given; + = active, no number.

SMILES | WNV NS2B-NS3 inh | A340 absorber | M1 agonist | Autofluor 339 | M1 antag | BAP1 inh | BAP1 inh conf
CC(Cl)=CCN1C(=O)C(=O)c2cccc(C)c21 | x | x | x | x | x | i | x
COc1ccc(C(=O)Nc2ccc(-c3nc4cc(C)cc(C)c4o3)cc2)cc1[N+](=O)[O-] | x | x | x | x | x | i | x
O=C(Nc1nccs1)c1cccc(Br)c1 | x | x | x | x | x | i | x
COc1ccc(-c2nn(C)c(=O)c3ccccc23)cc1NC(=O)Cn1nc(C)c2ccccc2c1=O | 1.1 | 1 | 3.2 | 1.2 | 0.29 | + | 113
CCOc1ccccc1Oc1coc2cc(O)ccc2c1=O | 1.7 | 1.1 | -2.8 | 4.7* | -0.54 | + | 132
COC(=O)c1ccccc1NC(=O)COc1ccc(S(=O)(=O)N2CCCC2)cc1C | 0.22 | 1 | -0.31 | 1 | -0.36 | x | x
Cc1ccc(C)c(N2CCN(C(=O)CCCn3c(=S)[nH]c4cc5c(cc4c3=O)OCO5)CC2)c1 | 0.6 | 1 | 0.74 | 1 | 0.1 | + | 63
CSc1nnc2c3cc(C)ccc3n(Cc3ccccc3)c2n1 | -0.7 | 1 | 0.46 | 1.2 | 0.26 | + | 77
CCC(=O)c1ccc(OCC(O)CN2CCN(S(=O)(=O)N3CCCCC3)CC2)cc1 (stereo not given) | -0.08 | 1 | -0.92 | 1.1 | 0.29 | + | 83
CC(C)(C)c1ccc(S(=O)(=O)N2CCN(C(c3ccccc3)c3ccccc3)CC2)cc1 | x | x | x | x | x | i | x
Cc1cccc2cc(C(c3nnnn3C3CCCC3)N3CCOCC3)c(=O)[nH]c12 (stereo not given) | -0.18 | 1.1 | -0.18 | 1.3 | -0.039 | i | x
Cc1ccc(C)c(NC(=O)CC(C)Cc2ccc(Cl)cc2)c1 (stereo not given) | x | x | x | x | x | i | x
O=C(CCCCCN1C(=O)c2ccccc2C1=O)NCc1ccccc1 | x | x | x | x | x | i | x
CCOC(=O)N1CCN(S(=O)(=O)c2ccc(C(=O)Nc3sc4c(c3C#N)CCC4)cc2)CC1 | 0.24 | 1 | -0.51 | 1.2 | 0.054 | + | 97
COc1cccc2cc(NC(=O)c3ccc(Cl)cc3)c(=O)oc12 | x | x | x | x | x | i | x
Cc1ccc2c(SCC(=O)NCc3ccco3)nc(-c3ccc(F)cc3)nc2c1 | -0.1 | 1 | -0.1 | 1 | -1.6 | + | 61
O=C(COc1ccc(Cl)cc1)Nc1nnc(-c2ccc3c(c2)CCCC3)o1 | 1.1 | 1.1 | -1.1 | 1.5 | 1.1 | + | i
COc1cccc(C=Nc2cccc(NC(=O)c3ccc(F)cc3)c2)c1O | x | x | x | x | x | i | x
O=C(O)CCNc1cc(C(=O)O)ccc1C(=O)O | x | x | x | x | x | i | x
Cc1nc(Nc2cccc(C(F)(F)F)c2)nc2c1C(=O)CC(C)C2 (stereo not given) | -1.2 | 1.3 | 0.54 | 1.2 | 0.64 | + | 116
COCCOC(=O)C1=C(C)NC2=C(C(=O)CCC2)C1c1ccc(N(C)C)cc1 (stereo not given) | -1.3 | 1.1 | 1.5 | 1.2 | -0.046 | i | x
CCCCCCn1c(SCCCC)nc2c1c(=O)[nH]c(=O)n2C | -0.43 | 1 | 0.061 | 1 | -0.38 | + | 87
CCOC(=O)Cc1csc(-n2sc3ccccc3c2=O)n1 | 0.28 | 1 | -0.47 | 1.2 | -0.42 | + | 42*
COC(=O)C1=C(C)NC(=O)NC1c1cc(Cl)ccc1OC (stereo not given) | 0.66 | 1.1 | 0.22 | 1.1 | 0.26 | + | 103
O=C(Cn1c2ccccc2c(=O)c2ccccc21)Nc1ccc2c(c1)OCCO2 | x | x | x | x | x | i | x
SMILES | WNV NS2B-NS3 inh | A340 absorber | M1 agonist | Autofluor 339 | M1 antag | BAP1 inh | BAP1 inh conf
O=C1NC(=S)N(c2ccccc2)C(=O)C1C(c1ccc([N+](=O)[O-])cc1)C1C(=O)NC(=S)N(c2ccccc2)C1=O (stereo not given) | x | x | x | x | x | i | x
c1ccc2c3c(c(CN4CCCCC4)cc2c1)COC3 | x | x | x | x | x | i | x
CCCCn1c2c(c3ccccc31)CCc1nonc1-2 | 0.48 | 1 | 1.1 | 1.3 | 0.36 | + | 51*
O=C(O)c1oc2ccc(Br)cc2c1-n1cccc1 | -1.3 | 1 | 0.23 | 1.1 | 0.23 | + | 88
CCCOC(=O)C1=C(C)N(C)C(=O)NC1c1cc(Cl)c(O)c(OC)c1 (stereo not given) | x | x | x | x | x | i | x
CC(C)Cn1c2c(c(O)c(C(=O)Nc3nccs3)c1=O)CCCC2 | 0.72 | 1 | -0.12 | 1.4 | 0.24 | + | 115
CCN(Cc1c(O)ccc2c3c(c(=O)oc12)CCC3)C1CCCCC1 | x | x | x | x | x | i | x
Clc1ccc(OCc2nn3c(-c4ccco4)nnc3s2)c(Cl)c1 | -0.6 | 1.1 | -0.2 | 1 | 0.35 | + | 106
O=C(O)c1cc(C(=O)O)cc(C23CC4CC(CC(C4)C2)C3)c1 | x | x | x | x | x | i | x
CCCOC(=O)C1=C(C)NC2=C(C(=O)CCC2)C1c1cccc(OC)c1OC (stereo not given) | 0.13 | 1.1 | 0.036 | 2.2* | 0.54 | + | 34*
COc1cccc(Cn2c(C3CC3)nc3ccc(NC(=O)c4ccco4)cc3c2=O)c1 | -0.94 | 1 | -0.34 | 1.1 | 0.15 | + | 103
O=[N+]([O-])c1cccc(C=Nc2ccc3oc(-c4cccc5ccccc45)nc3c2)c1 | x | x | x | x | x | i | x
O=c1[nH]c2ccc(Cl)cc2c(-c2ccccc2)c1N1CCOCC1 | -0.89 | 1 | 0.48 | 1.2 | 0.089 | i | x
CC(=O)Nc1cccc2c1C(=O)c1ccccc1C2=O | x | x | x | x | x | i | x
O=c1[nH]c2ccc(Cl)cc2c(-c2ccccc2)c1N1CCN(c2ccccn2)CC1 | -0.43 | 1.1 | -0.35 | 1.4 | -0.065 | + | 109
CCCC1C2CN(C(C)C)CC=C2C(C#N)=C(N)C1(C#N)C#N (stereo not given) | 0.09 | 1 | 8.3* | 4* | 0.61 | + | 94
CCCc1ccc(-c2ccc(C(=O)Nc3ccc(C(=O)OC)cc3)cc2)nc1 | x | x | x | x | x | i | x
COc1ccccc1Oc1coc2cc(O)ccc2c1=O | 1 | 1.1 | 0.047 | 4.8* | 0.031 | + | 92
Cc1ccc(Cn2nnc3c(=O)[nH]c(C4CCN(S(=O)(=O)c5cc(C)ccc5C)CC4)nc32)cc1 | 0.23 | 1 | -0.0078 | 1.1 | 0.83 | + | 131
CCOC(=O)C(C)OC(=O)c1ccc([N+](=O)[O-])cc1Cl (stereo not given) | x | x | x | x | x | i | x
CCOC(=O)C1CCCN(C(=O)c2cc3c(-c4cccc(OC)c4)nn(C)c3s2)C1 (stereo not given) | 0.5 | 0.98 | 0.5 | 1.1 | -1.2 | i | x
Clc1ccc(C2Nc3ccccc3-n3cccc32)cc1 (stereo not given) | 0.99 | 1 | -1.5 | 2.4* | -0.0064 | + | 93

Source: PubChem (several laboratories)
